From the antibiotic and cytotoxicity screens of Wong et al. (2023)
Hit rate of the full screen: of about 39,000 compounds, about 3,300 (8.5%) were called active. The sample as a whole holds a higher share of actives than the screen did.

These compounds were tested on HepG2 (assay: cytotoxicity call (relative viability < 0.9)). Conditions: 10 µM.
For `Cc1ccc(S(=O)(=O)Nc2ccc3c(c2)CC(=O)N([C@H](C)CO)C[C@@H](C)[C@@H](CN(C)Cc2ccc(C(F)(F)F)cc2)O3)cc1`, the cytotoxicity call was “active”.
For `COc1ccc([Si](C)(C)[C@@H]2[C@@H](CCO)O[C@]3(C(=O)N(Cc4ccc(N5CCCCC5=O)cc4)c4ccccc43)[C@H]2C)cc1`, the cytotoxicity call was “inactive”.
For `S=C1SCN(Cc2ccccc2)CN1Cc1ccccc1`, the cytotoxicity call was “active”.
With `C[C@@H]1CN([C@@H](C)CO)C(=O)c2cc(NS(=O)(=O)c3ccccc3)ccc2O[C@@H](C)CCCCO[C@H]1CN(C)Cc1ccc(C(=O)O)cc1` the cytotoxicity call was “inactive”.
With `C[C@H]1CCCCO[C@@H](CN(C)C(=O)c2ccncc2)[C@@H](C)CN([C@@H](C)CO)C(=O)c2cc(NS(=O)(=O)c3ccc(Cl)cc3)ccc2O1` the cytotoxicity call was “inactive”.
`Cc1noc(C)c1NC(=O)N(C)C[C@H]1Oc2c(NC(=O)c3ccc(-c4nccs4)cc3)cccc2C(=O)N([C@@H](C)CO)C[C@H]1C` was tested, and the cytotoxicity call was “inactive”.
`O=C(c1ccccc1)N1Cc2ccccc2[C@H]2OC(c3ccc(OCCCO)cc3)=N[C@@]2(Cc2ccccc2)C1=O` was tested, and the cytotoxicity call was “inactive”.
In the case of `C[C@H]1CN([C@@H](C)CO)S(=O)(=O)c2ccc(C#CCN(C)C)cc2O[C@@H]1CN(C)Cc1ccc2c(c1)OCO2`, the cytotoxicity call is reported as “inactive”.
For `O=C(C[C@H]1CC[C@@H]2[C@H](COC[C@H](O)CN2S(=O)(=O)c2ccccc2)O1)N1CCc2ccccc2C1`, the cytotoxicity call was “inactive”.
For `C[C@@H]1CC=CC[C@@H](c2cccc(Cl)c2)NC(=O)[C@H](Cc2ccccc2)N(C)C(=O)c2ccccc2O1`, the cytotoxicity call was “inactive”.
With `COc1ccccc1CNC(=O)C[C@H]1C[C@H]2c3cc(NC(=O)Cc4ccncc4)ccc3O[C@H]2[C@H](CO)O1` the cytotoxicity call was “inactive”.
For `CC(C)(C)C(=O)Nc1c[nH]c(=O)[nH]c1=O`, the cytotoxicity call was “inactive”.
`COc1ccccc1C#Cc1cnc2c(c1)C(=O)N([C@H](C)CO)C[C@@H](C)[C@H](CN(C)C(=O)CC1CC1)O2` was tested, and the cytotoxicity call was “inactive”.
In the case of `O=c1ccc2cc3ccoc3cc2o1`, the cytotoxicity call is reported as “inactive”.
With `COc1cc2c(cc1OC)[C@@]13ON=C(c4ccc(OCCOC(=O)NCCCCCC(=O)NO)cc4)[C@@H]1CCN3CC2` the cytotoxicity call was “inactive”.
With `Cc1ccc(S[C@H](C)C(=O)c2ccc(C)c(Cl)c2)cc1` the cytotoxicity call was “inactive”.
For `C[C@H](CO)N1C[C@H](C)[C@H](CN(C)Cc2ccc(C(F)(F)F)cc2)Oc2ccc(NC(=O)Cc3cn(C)c4ccccc34)cc2C1=O`, the cytotoxicity call was “inactive”.
For `C[C@@H]1CN([C@H](C)CO)C(=O)Cc2cc(NC(=O)Nc3cccc4ccccc34)ccc2O[C@@H]1CN(C)CC1CCCCC1`, the cytotoxicity call was “active”.
With `CN(C)C1CCN(C(=O)c2cnc(-c3noc4cc(-c5cccc(C(F)(F)F)c5)ccc34)s2)CC1` the cytotoxicity call was “active”.
In the case of `C[C@@H]1CCCCO[C@H](CN(C)Cc2ccc3c(c2)OCO3)[C@H](C)CN([C@H](C)CO)C(=O)c2cc(NC(=O)Nc3ccc4c(c3)OCO4)ccc2O1`, the cytotoxicity call is reported as “active”.
With `COc1cc(C(=O)N2CCN(CCN3C(=O)c4cccc5cccc(c45)C3=O)CC2)cc(OC)c1OC` the cytotoxicity call was “inactive”.
In the case of `Fc1cccc2c(Cl)ccnc12`, the cytotoxicity call is reported as “inactive”.
With `C[C@@H]1CCCCO[C@H](CN(C)Cc2ccccc2)[C@@H](C)CN([C@H](C)CO)C(=O)c2cc(NC(=O)Nc3cccc4ccccc34)ccc2O1` the cytotoxicity call was “inactive”.
With `C[C@H]1CN([C@@H](C)CO)C(=O)Cc2cc(NS(=O)(=O)c3cn(C)cn3)ccc2O[C@@H]1CN(C)CC1CCCCC1` the cytotoxicity call was “inactive”.
For `C[C@@H]1CCCCO[C@@H](CN(C)C(=O)Nc2cccc3ccccc23)[C@@H](C)CN([C@@H](C)CO)C(=O)c2cc(NC(=O)NC3CCCCC3)ccc2O1`, the cytotoxicity call was “inactive”.
In the case of `C[C@@H]1CN([C@@H](C)CO)C(=O)c2c(c3ccccc3n2C)-c2ccccc2CO[C@@H]1CN(C)S(=O)(=O)c1ccc(C(F)(F)F)cc1`, the cytotoxicity call is reported as “inactive”.
For `CN1CCc2cccc3c2C1Cc1ccc(O)c(O)c1-3.Cl` (centres undefined), the cytotoxicity call was “active”.
With `Cc1noc(C)c1NC(=O)N[C@@H]1CC[C@H](CC(=O)NCCCN(C)C)O[C@@H]1CO` the cytotoxicity call was “inactive”.
For `O=C([O-])C(O)C(O)C(O)C(O)C(O)CO.O=C([O-])C(O)C(O)C(O)C(O)C(O)CO.[Ca+2]` (centres undefined), the cytotoxicity call was “inactive”.
With `Cn1cnc(S(=O)(=O)N[C@@H]2CC[C@@H](CC(=O)Nc3ccccc3)O[C@H]2CO)c1` the cytotoxicity call was “inactive”.
`COCCOC(=O)N1C(=O)[C@@]2(c3cc(C#CCCO)ccc31)[C@H](C(=O)N1CCc3cc(OC)c(OC)cc3C1)[C@H]1C(=O)O[C@H](c3ccccc3)[C@H](c3ccccc3)N1[C@@H]2c1ccccc1OCCO` was tested, and the cytotoxicity call was “active”.
For `C[C@@H]1CN([C@H](C)CO)C(=O)c2cccc(NC(=O)c3ccncc3)c2O[C@@H]1CN(C)S(=O)(=O)c1ccccc1`, the cytotoxicity call was “inactive”.
For `CC(C)(C)S(=O)N1Cc2cc(C(=O)N3CCN(Cc4ccccc4)CC3)nc(-c3cccc(C#CCC4CCCC4)c3)c2[C@H]1CCO` (some centres undefined), the cytotoxicity call was “active”.
For `Oc1cccc(O)c1O`, the cytotoxicity call was “inactive”.
For `C[C@H]1CN([C@@H](C)CO)C(=O)c2cccc(NC(=O)c3ccncc3)c2O[C@@H]1CN(C)S(=O)(=O)c1ccc(F)cc1`, the cytotoxicity call was “inactive”.
With `NS(=O)(=O)c1ccc(O)c([N+](=O)[O-])c1` the cytotoxicity call was “inactive”.
For `C[C@@H]1CN([C@@H](C)CO)C(=O)c2cc(NC(=O)Nc3ccccc3)ccc2O[C@@H](C)C/C=C/CO[C@H]1CN(C)S(=O)(=O)c1ccc(F)cc1`, the cytotoxicity call was “active”.
For `C[C@H](CO)N1C[C@H](C)[C@H](CN(C)C(=O)Nc2ccc(F)cc2)Oc2c(NS(=O)(=O)c3cn(C)cn3)cccc2C1=O`, the cytotoxicity call was “inactive”.
In the case of `O=C(C[C@H]1CC[C@H]2[C@@H](COC[C@H](O)CN2C(=O)C2CC2)O1)NCc1ccncc1`, the cytotoxicity call is reported as “inactive”.
In the case of `C[C@@H]1CCCCO[C@H](CN(C)CC2CC2)[C@@H](C)CN([C@H](C)CO)C(=O)c2cc(NC(=O)Cc3ccccc3)ccc2O1`, the cytotoxicity call is reported as “inactive”.
For `COc1ccc(S(=O)(=O)Nc2ccc3c(c2)C(=O)N([C@@H](C)CO)C[C@@H](C)[C@H](CN(C)C(=O)C2CCCCC2)OCCCC[C@H](C)O3)cc1`, the cytotoxicity call was “inactive”.
For `C[C@@H]1CN([C@@H](C)CO)C(=O)c2cc(NC(=O)Cc3ccccc3)ccc2O[C@@H](C)CCCCO[C@H]1CN(C)Cc1ccncc1`, the cytotoxicity call was “inactive”.
For `CSCC[C@H](NC(=O)[C@@H](N)Cc1c[nH]c2ccccc12)C(=O)N[C@@H](CC(=O)O)C(=O)N[C@@H](Cc1ccccc1)C(N)=O`, the cytotoxicity call was “inactive”.
For `CN1CCN(C(=O)C[C@@H]2CC[C@@H]3[C@@H](COc4ccc(NC(=O)c5cscn5)cc4C(=O)N3C)O2)CC1`, the cytotoxicity call was “inactive”.
For `Nc1no[n+]([O-])c1-c1ccccc1`, the cytotoxicity call was “inactive”.
For `C[C@@H]1CN([C@@H](C)CO)C(=O)c2cccc(NS(=O)(=O)c3cn(C)cn3)c2O[C@@H]1CN(C)S(=O)(=O)c1cccs1`, the cytotoxicity call was “inactive”.
In the case of `CN1CCN(C(=O)C[C@@H]2CC[C@H]3[C@@H](COC[C@@H](O)CN3Cc3ccc(Oc4ccccc4)cc3)O2)CC1`, the cytotoxicity call is reported as “inactive”.
In the case of `C[C@@H]1CN([C@@H](C)CO)C(=O)Cc2cc(NS(=O)(=O)c3cccs3)ccc2O[C@@H]1CN(C)Cc1ccc(Oc2ccccc2)cc1`, the cytotoxicity call is reported as “inactive”.
With `C[C@@H]1CN([C@H](C)CO)C(=O)c2c(c3ccccc3n2C)-c2ccccc2CO[C@@H]1CN(C)Cc1ccc2c(c1)OCCN2C` the cytotoxicity call was “active”.
`C[C@H](CO)N1C[C@H](C)[C@H](CN(C)S(=O)(=O)c2ccccc2F)Oc2ncc(C#Cc3ccccc3)cc2C1=O` was tested, and the cytotoxicity call was “inactive”.
In the case of `C[C@@H]1CN([C@@H](C)CO)C(=O)c2cc(NC(=O)Nc3cccc4ccccc34)ccc2O[C@H]1CN(C)C(=O)Nc1ccc(F)cc1`, the cytotoxicity call is reported as “inactive”.
In the case of `C[C@@H]1CN([C@H](C)CO)C(=O)c2cc(NC(=O)Cc3cn(C)c4ccccc34)ccc2O[C@@H]1CN(C)S(C)(=O)=O`, the cytotoxicity call is reported as “inactive”.
With `O=C(C[C@@H]1CC[C@H]2[C@@H](COC[C@@H](O)CN2Cc2ccccc2F)O1)N[C@H]1CCN(Cc2ccccc2)C1` the cytotoxicity call was “inactive”.
For `CC(=O)N1CCC[C@H](C(=O)O)C1`, the cytotoxicity call was “inactive”.
In the case of `CO[C@@H]1CN(C)C(=O)c2cc(NS(C)(=O)=O)ccc2OC[C@H](C)N(C(=O)C2CCCCC2)C[C@@H]1C`, the cytotoxicity call is reported as “active”.
With `C[C@H]1CN([C@@H](C)CO)C(=O)c2cccc(NC(=O)C3CCCCC3)c2O[C@@H]1CN(C)S(=O)(=O)c1cn(C)cn1` the cytotoxicity call was “inactive”.
`Cc1noc(C)c1S(=O)(=O)Nc1cccc2c1O[C@@H](CN(C)S(=O)(=O)c1ccc(Cl)cc1)[C@@H](C)CN([C@@H](C)CO)C2=O` was tested, and the cytotoxicity call was “inactive”.
With `COc1ccc(NC(=O)Nc2ccc3c(c2)CC(=O)N([C@@H](C)CO)C[C@H](C)[C@H](CN(C)Cc2ccc(Cl)c(Cl)c2)O3)cc1` the cytotoxicity call was “active”.
For `C[C@@H]1CCCCO[C@@H](CN(C)C(=O)Nc2ccc(C(F)(F)F)cc2)[C@H](C)CN([C@@H](C)CO)C(=O)c2cc(NC(=O)CCC(F)(F)F)ccc2O1`, the cytotoxicity call was “inactive”.
In the case of `O=C(O)CC[C@H]1CCCCN1`, the cytotoxicity call is reported as “inactive”.
In the case of `C[C@@H]1CN([C@@H](C)CO)S(=O)(=O)c2ccc(C#Cc3ccccc3)cc2O[C@@H]1CN(C)C(=O)CN(C)C`, the cytotoxicity call is reported as “active”.
With `COc1cccc(NC(=O)N(C)C[C@@H]2Oc3ncc(C#Cc4ccncc4)cc3C(=O)N([C@@H](C)CO)C[C@H]2C)c1` the cytotoxicity call was “inactive”.
`Cc1ccc(C)c(S(=O)(=O)N2[C@@H]3CC[C@@H](C3)[C@H]2c2nc3cccc(OCc4ccc(F)cc4)c3[nH]2)c1` was tested, and the cytotoxicity call was “inactive”.
In the case of `COc1ccc(NC(=O)Nc2ccc3c(c2)C(=O)N([C@@H](C)CO)C[C@H](C)[C@H](CN(C)C(=O)Nc2cccc4ccccc24)O3)cc1`, the cytotoxicity call is reported as “active”.
